Measured values reported in the supplement of paper PMC10681739.

What follows are sequences tested against T1, ETS1 (UniProt P14921) (assay: ETS1 binding intensity (PBM fluorescence), ETS1 alone (arbitrary fluorescence units); higher = stronger binding). Details: ETS1 concentration 1 nM; RUNX1 concentration 0 nM.
T1 sequence: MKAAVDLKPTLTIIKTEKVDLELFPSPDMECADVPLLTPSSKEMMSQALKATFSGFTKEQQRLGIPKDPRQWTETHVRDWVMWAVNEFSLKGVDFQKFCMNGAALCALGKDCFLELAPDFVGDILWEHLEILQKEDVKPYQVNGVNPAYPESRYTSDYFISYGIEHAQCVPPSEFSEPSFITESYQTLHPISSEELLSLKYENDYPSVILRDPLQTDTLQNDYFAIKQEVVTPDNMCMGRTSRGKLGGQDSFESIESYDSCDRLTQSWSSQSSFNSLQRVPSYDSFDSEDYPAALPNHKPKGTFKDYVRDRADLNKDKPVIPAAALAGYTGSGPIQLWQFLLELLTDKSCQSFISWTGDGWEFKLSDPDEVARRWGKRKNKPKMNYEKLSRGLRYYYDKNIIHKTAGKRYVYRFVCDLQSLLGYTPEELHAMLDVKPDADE

Row | Sequence | ETS1 binding intensity
1 | ACAGGTTCAGGAAGCGGCCGTGGTTGTTAGTGGTGT | 718
2 | CTGCAGACAGGAGGATGTGGGCTTGCGCGCAAACAG | 675
3 | CGGCACCCTCCTTCCTCCCTGCCAACCGCCTCCACC | 556
4 | TGGGCACGGGAGGAAGAGGCTGGGTGGTAAACAGGA | 467
5 | AAAACGCGGAAATACGGTGGCTGCGGCCCGCGGGCA | 494
6 | GCGCACACATGCTTCCTGTGGTGACTGGGCGCTTCA | 527
7 | GGTGTTAGTAGTCAAGGAAGTGGTCACCCTTGACAG | 1010
8 | AGTTTCTCCAGGAAGCGCTGAGGTTTTCTCAGAAGT | 763
9 | GCTAAAGGAAGCTCTGTACAGCTGTGGTAAGGTGGC | 552

Each sequence was assayed against T1, ETS1 (assay: TF binding intensity (PBM fluorescence), negative control probe (arbitrary fluorescence units); higher = stronger binding). Details: not given.
Description: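 gcPBM negative-control 36-bp genomic probes lacking TF binding sites. Each was incubated with recombinant human ETS1 or RUNX1 alone and detected by antibody fluorescence. Values are medians over replicate spots (4 spots for the ETS1-RUNX1 arrays, 3 for the ETS1-ETS1 array). The probes sit in constant array flanks that are not printed.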

Row | Sequence | TF binding intensity
10 | TCTTTATCTGTCAGTACCACACTGTCTATTCTCCCA (protein concentration 1 nM) | 502
11 | GTTTCTTATAAGCAGAAACACTAACAAAGGACAGCG (protein concentration 10 nM) | 146
12 | TGGACTATATCAAGTGTGAACGATCATACTTGTTAT (protein concentration 10 nM) | 124
13 | AGTTATTCTAGCTCAAACCAAGTTATTTTTCACTTT (protein concentration 10 nM) | 108
14 | TTGAAATGCATTCTCTGTGGGCATATGAAGTAGATT (protein concentration 1 nM) | 410
15 | AGAAAGGCATGTCTCCAGGCTCTAAAGAGGCAAAGG (protein concentration 10 nM) | 117
16 | ACTCATTAGCAGTGAGCCACAAAGACTCTCTGGAAG (protein concentration 1 nM) | 359
17 | CCTGCCTCATTTGCTCACGGGCTCCCTCCCTCAAGG (protein concentration 10 nM) | 113
18 | AAGCCTGGAGTTGGGGTGGTGGGGTGAGAATCAGCC (protein concentration 10 nM) | 170
19 | TCCAGAAGCAGAGGCTGAGAGAGGGATTCTTGTGCC (protein concentration 10 nM) | 112
20 | TAAGATCCACTGGCTTGAAATTCTTGCTGCCAGCAC (protein concentration 10 nM) | 130
21 | GTTAAGTACCTGAATGAGCACTGGACCAGAGCCGGG (protein concentration 10 nM) | 106
22 | TAGAAACCGTGTTTTAAATTTAACACTGGTAAGATG (protein concentration 10 nM) | 113
23 | GATAGACATATAAAAACCACAAAAATCAAAACTGCA (protein concentration 1 nM) | 485
24 | TGGAATCTCATCCAAGCTGGATTTTGCGATCTTTGA (protein concentration 10 nM) | 104
25 | TTATCAAGTGAATCAAGCCATTGTCGGGTCGAAATA (protein concentration 10 nM) | 117

Row | Sequence | TF binding intensity
26 | CCCTGAGGTCTATCTTGCTGCAAATTGAATGCCTGC (protein concentration 10 nM) | 120
27 | GATATGAGATCAGAATGAGGCTGCATGAGAACAAGT (protein concentration 10 nM) | 112
28 | TTTCAGAGGGAAAAGAATTTTGCCGTTCGCGTTCGA (protein concentration 10 nM) | 113
29 | CCACCGAGTGTTCTCGTTGCTCCACCGTAGCATCAG (protein concentration 10 nM) | 124
30 | GAAGCAAGGATAATTAACTTCTACCAGTGATCCCCA (protein concentration 10 nM) | 124
31 | GCCCTCTGCGGGGCAACAGCACGAGGCATTACCCCT (protein concentration 10 nM) | 107
32 | CCTGTTTGAAAGAGAAAGAGGGCAGAGTGTGACATG (protein concentration 10 nM) | 160
33 | AGCTTTCCAAGTTTTTGTGGGCAACATCAACTGTTC (protein concentration 1 nM) | 486
34 | TGACTCTCCCCTCCATTCCCACCCCATACCCCCTTC (protein concentration 10 nM) | 198
35 | AACACTCAGTGTATTTTAATAAACAACATTTTTTAA (protein concentration 10 nM) | 96.6
36 | TTCTTCCCACCGCAGGGCATCTGCACGGGCCGCTCA (protein concentration 10 nM) | 125
37 | GCTGGGGTTTGCTGCCTGGAGGCAGCCTGTCCAGGA (protein concentration 10 nM) | 109
38 | CAGGCAGCATCTGGGGGTGTGTGGGTTTGGCAAGCT (protein concentration 10 nM) | 134
39 | GGGCCGCGCCGAGGGGACCACGGGACGCCCTCCTTC (protein concentration 10 nM) | 102
40 | ACGACTCTTCCCAAGCAGCGGGAGGATCTAGGCCCA (protein concentration 10 nM) | 102
